In PubChem BioAssay AID778 (Sanford-Burnham Center for Chemical Genomics, 2007):
Out of some 96,000 compounds screened, about 20,000 (21%) were called active. The list is a sample of the results. Unmarked numbers belong to inactive results.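 Rule for the calls: active = CYP2C19 inhibition above a set limit at 5 µM in the primary screen (cut at about 50% in these data); inactive = the rest.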

What follows are compounds tested against Cytochrome P450 2C19 (Homo sapiens) (UniProt P33261) (assay: blockers of cytochrome P450 2C19 activity – biochemical, luminescence, ADME assay, primary screen (AID 778;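 note: plate controls were negative control wells for no effect and 2.5 mM tranylcypromine positive control for full effect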)). Conditions: CYP2C19 Supersomes, luciferin-H EGE luminescence, 30 min; at 5 µM; stronger effect = higher value.
Chain of Cytochrome P450 2C19 (Homo sapiens) (P33261 whole entry, looked up): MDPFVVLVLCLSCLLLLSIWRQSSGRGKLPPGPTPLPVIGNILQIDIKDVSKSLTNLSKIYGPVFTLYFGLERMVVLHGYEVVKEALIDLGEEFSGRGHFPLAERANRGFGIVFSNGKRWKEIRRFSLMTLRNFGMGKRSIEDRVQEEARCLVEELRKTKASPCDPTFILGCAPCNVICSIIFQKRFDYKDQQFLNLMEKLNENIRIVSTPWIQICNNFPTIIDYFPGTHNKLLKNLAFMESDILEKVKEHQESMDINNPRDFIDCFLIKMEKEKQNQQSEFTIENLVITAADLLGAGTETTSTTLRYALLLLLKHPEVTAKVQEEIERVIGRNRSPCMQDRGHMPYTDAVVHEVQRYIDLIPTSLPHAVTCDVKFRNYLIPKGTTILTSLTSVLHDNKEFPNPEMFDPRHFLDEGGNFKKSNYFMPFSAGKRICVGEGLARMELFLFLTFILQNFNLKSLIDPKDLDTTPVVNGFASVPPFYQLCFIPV

SMILES	inhibition
CC(CCc1ccccc1)NC(=O)c1ccc(Br)o1 (stereo not drawn)	57.2% (active)
CC(C)CCNC(=O)CN(C(=O)Cn1nnc(-c2ccc(F)cc2)n1)C1CCCC1	17.8%
CCOC(=O)N1CCC(N(CCOC)C(=O)Nc2ccc(C)c(C)c2)CC1	8.4%
CC(=O)N1CCN(c2cccc(C)c2C)CC1	-2.5%
CC(=NCc1ccc2c(c1)OCO2)C1=C(O)c2ccccc2C1=O	4.5%
Cc1[nH]n(-c2ccc([N+](=O)[O-])cc2)c(=O)c1C=NCCN1CCN(C(=O)c2ccccc2F)CC1	9.2%
CCCCN(CC)CCNC(=O)c1[nH]c(C)c(C(C)=O)c1C	-8%
Cc1ccc(C(=O)N2CCCC2)c(F)c1F	9.6%
COc1ccc(N2C(=O)CC(N3CCC(C(N)=O)CC3)C2=O)cc1 (stereo not drawn)	-28.9%
CSc1cc(C)n(-c2ccccc2C)c(=S)c1C(C)=O	-14.7%
CCOc1ccc(NCCC(=O)c2ccc3c(c2)OCO3)cc1	37.9%
CN(C)c1ccc(NC(=O)c2ccncc2)c2ccccc12	90.3% (active)
Cc1ccc(SCC(=O)Nc2ncc(C)s2)cc1	49.5%
Cn1nnnc1SCC(=O)Nc1ccccc1C(=O)NC1CC1	-4.1%
COC(=O)c1cc(C(=O)OC)cc(N2C(=O)CC(N3CCN(c4ccccc4)CC3)C2=O)c1 (stereo not drawn)	12.1%
O=C(CCCN1C(=O)c2ccccc2C1=O)Oc1ccc(Cl)cc1	14.2%
O=C(Nc1ccc2c(c1)OCCO2)C(c1ccc(F)cc1)N1CCCCC1 (stereo not drawn)	56.5% (active)
CCC1=[N+]([O-])C(C)(/C(C)=N\O)N(O)C1(C)C (stereo not drawn)	23.5%
CC(C(=O)N1CCOCC1)N1c2cccc3cccc(c23)S1(=O)=O (stereo not drawn)	80.5% (active)
COc1ccc(C2CC(c3ccc(Cl)cc3Cl)Nc3nc(N)nn32)cc1OC (stereo not drawn)	-12.5%
CCOc1ccccc1NC(=O)C12CC3CC(C1)CC(c1ccc(C)cc1)(C3)C2	51.9% (active)
CCCCOCCCNC(=O)c1ccccc1OCC	48.3%
COc1ccc(C(=O)CSc2n[nH]c(N)n2)cc1	4.5%
CSc1ccc(-c2c(C#N)c(N)nc3c2c(C)nn3-c2ccccc2)cc1	4.1%
CC(C)n1c(SCC(=O)Nc2ccccc2N2CCCCC2)nc2c1c(=O)n(C)c(=O)n2C	40.4%
CCC(Oc1ccccc1)C(=O)NCc1cccnc1 (stereo not drawn)	67.7% (active)

SMILES	inhibition
Cc1ccc(S(=O)(=O)n2cnc3ccccc32)c(C)c1	4.5%
COc1ccc(CC(=O)Nc2sc(Cc3ccccc3)c(C)c2C(N)=O)cc1	1%
N#Cc1ccccc1-n1c(N)c(C(=O)N2CCCC2)sc1=S	17.2%
CN(C)S(=O)(=O)c1ccc(Oc2ccc(S(=O)(=O)N(C)C)cc2)cc1	19.7%
COCC(C)N=CC1=C(O)CC(C)(C)CC1=O (stereo not drawn)	0.7%
CC(C)(C)Cc1nnc(NC(=O)c2cc(-c3ccccc3)nc3ccccc23)s1	11.9%
Cn1c(COc2ccc(Cl)cc2)nc2ccccc2c1=O	62.8% (active)
Cc1ccc(-n2nc3c(c2NC(=O)CCC2CCCCC2)CS(=O)C3)cc1 (stereo not drawn)	80.4% (active)
O=C(NCCSc1ccccc1)c1ccco1	21.8%
CCOC(=O)c1ccc(N2C(=O)CC(N(C)Cc3ccccc3)C2=O)cc1 (stereo not drawn)	-4%
O=C(CCn1c(SCC(=O)c2ccccc2)nc2ccccc2c1=O)NCc1ccc(F)cc1	60.5% (active)
C=C(C)Cn1c(N2CCCC2)nc2c1c(=O)[nH]c(=O)n2C	-8.1%
c1ccc2c(CSCc3nc4ccccc4[nH]3)cccc2c1	89.3% (active)
Cc1ccc(NC(=O)N2CCC(C(=O)NCc3ccc(F)cc3)CC2)cc1	4.7%
COc1ccc(C2CC(=O)Nc3cc(C)c(C)cc32)c(OC)c1OC (stereo not drawn)	94.5% (active)
O=C(NC1CCc2ccccc21)C12CN(Cc3ccccc3)CC1C(c1cccc([N+](=O)[O-])c1)=NO2 (stereo not drawn)	14.2%
CN(CCO)Cc1csc2ccc(Br)cc12	-8.9%
Cc1ccc(Nc2nc(CSc3nnnn3-c3ccccc3)cc(=O)[nH]2)cc1	16.7%
CCCCNC(=O)c1ccccc1NC(=O)c1ccccc1N(C)S(C)(=O)=O	14.4%
CCC(=O)Nc1cccc(NC(=O)CSc2nnnn2C2CCCC2)c1	36.1%
COc1cc(OC)c(-n2c(C)cc(C=O)c2C)cc1Cl	93.2% (active)
COCCCNC(=O)Cn1cc(C(=O)C2CC2)c2ccccc21	32.1%
CCC(=O)N1CCN=C1SCc1ccc(F)cc1	78.7% (active)
CC(=O)c1cc2c(cc1N)OCO2	5.3%
CC(=O)c1cc(C#N)c(SCC(=O)C(C)(C)C)nc1C	34.4%
CC(C(=O)Nc1ccc(F)c(F)c1F)N1CCCCCC1 (stereo not drawn)	64.6% (active)

SMILES	inhibition
N#Cc1nc(Cc2ccccc2)oc1NCCc1ccccc1	64.7% (active)
O=C(C1CCCO1)N(Cc1ccccc1)c1ccccc1 (stereo not drawn)	0%
CCN(CC)P(=O)(/C(Cl)=C\Nc1c(C)n(C)n(-c2ccccc2)c1=O)N(CC)CC	-1.6%
Cc1ccc(S(=O)(=O)NCCSC(C)(C)C)cc1	11.6%
Cn1c(C(=O)NCCCN2CCCCC2)cc2sccc21	5.3%
CCn1c(SCC(=O)Nc2ccc(OC)c(OC)c2)nnc1-c1c[nH]c2ccccc12	42.9%
Cc1cccc(NC(=O)C2CCCN2S(=O)(=O)c2ccc(F)cc2)c1C (stereo not drawn)	16.2%
COc1ccc(-n2ncc3c(N4CCc5ccccc54)ncnc32)cc1	-2.2%
Cc1ccccc1Nc1nc(N)nc(CN2CCN(c3ccccn3)CC2)n1	12.9%
Cc1c(NC(=O)CSc2cccc3cccnc23)c(=O)n(-c2ccccc2)n1C	-13.9%
O=C(C1CCN(S(=O)(=O)c2cnc[nH]2)CC1)N1CCN(Cc2ccc3c(c2)OCO3)CC1	11.6%
COc1cccc(C(=O)NNC(=O)c2ccccc2Br)c1	8.8%
O=C(COc1ncnc2c(Cl)cc(Cl)cc12)N1CCN(S(=O)(=O)c2ccccc2)CC1	-6.9%
CC(CN1CCOCC1)c1ccccc1 (stereo not drawn)	26.4%
Cc1nc2c(c(=O)n1Cc1ccco1)c1nc3ccccc3nc1n2Cc1ccccc1	3%
CCOc1ccc(OCC)c(NC(=O)C(NS(=O)(=O)c2ccc3c(c2)oc(=O)n3C)C(C)C)c1 (stereo not drawn)	20.9%
Cn1c(SCC(=O)Nc2cccc(O)c2)nnc1-c1ccc(S(=O)(=O)N2CCOCC2)cc1	2.3%
Cc1nc2ccc(NC(=O)N3CCC(c4ccccc4)C3)cc2nc1C (stereo not drawn)	28.5%
O=C(CCN1C(=O)c2ccncc2C1=O)Nc1ccc2c(c1)OCCO2	2.4%
CC(C)(C)NC(=O)C(c1ccncc1)N(C(=O)CNC(=O)c1ccco1)c1ccc2c(c1)OCO2 (stereo not drawn)	25.7%
COc1ccc(N/N=C2/CCCCC2=O)cc1	3.1%
O=C(Cn1c(-c2ccc(Cl)cc2)noc1=O)N1CCN(c2ccccc2F)CC1	12.6%
O=C(/C=C/c1ccco1)Nc1cccc(-c2nc3ccccc3[nH]2)c1	47.9%
CC(=O)Oc1ccc(C)cc1N1C(=O)c2ccc(C(=O)O)cc2C1=O	-15.2%
Fc1ccc(-c2ccc(-c3nn4c(-c5ccco5)nnc4s3)o2)cc1	47.8%
O=C(CCS(=O)(=O)c1cccc2nsnc12)N1CCN(c2ccccc2F)CC1	45.5%

SMILES	inhibition
CCCNC(=O)N1CCN(C(=O)NCCC)CC1	4.5%
Nc1nonc1-c1noc(-c2ccc(Br)o2)n1	47.6%
CCn1c(O)c(N=NC2=NC(=O)CS2)c2cc(C)ccc21	14.8%
c1ccc(COc2ccccc2CNCc2cccnc2)cc1	59.4% (active)
C=CCn1c(SCn2nnc3ccccc3c2=O)nnc1-c1ccc(Cl)cc1	87.2% (active)
Cc1nn(C(=O)c2ccoc2C)c(N)c1-c1ccccc1	29.7%
O=C1c2ccccc2C(O)N1Cc1ccccc1 (stereo not drawn)	60.9% (active)
CCCCc1nc(NCCN)c(C#N)c2c1CSC(C)(C)C2	25.3%
Cc1cccc(-c2noc(-c3ccc(F)cc3)n2)c1	32.6%
COc1ccccc1N1CCN(Cc2nnnn2CCc2ccccc2)CC1	75.4% (active)
COC(=O)C(CC(=O)Nc1cc(C)ccc1C)Nc1ccccc1OC (stereo not drawn)	15.3%
O=C(O)c1ccccc1-c1ccccc1C(=O)Nc1cccc2ccccc12	0.9%
Cc1ccc(C(=O)NC2CC(C)(C)NC(C)(C)C2)c(C)c1	-14.1%
Cc1cccc(C)c1NC(=O)c1ccc(CN2CCc3ccccc3C2)cc1	-19.5%
Cn1cccc1C(=O)NC(=O)COC(=O)Cc1coc2ccc3ccccc3c12	31.8%
O=C(CS(=O)(=O)c1cn(Cc2ccc(Cl)cc2)c2ccccc12)N1CCOCC1	35.4%
Cc1cc(C)cc(NC(=O)c2cccc(NC(=O)C3C4CC5OC(=O)C3C5C4)c2)c1 (stereo not drawn)	3%
c1ccc(CSc2nnc(-c3ccco3)n2Cc2ccccc2)cc1	30%
COc1ccc(C2C(C(C)=O)=C(O)C(=O)N2c2nccs2)cc1 (stereo not drawn)	-17%
COCC(C)n1c(SCc2ccc(C(=O)OC)o2)nc2ccccc2c1=O (stereo not drawn)	96.7% (active)
CCOc1ccc(NC(=O)Nc2cc(C)on2)cc1	22.7%
CCOC(=O)c1c(C)c(C(=O)NCCc2ccc(S(N)(=O)=O)cc2)c(C)n1CC	1.4%
COc1ccccc1CSc1nc2ccccc2[nH]1	51.7% (active)
O=C(c1ccc2c(c1)N(Cc1ccc(F)cc1)C(=O)CS2)N1CCOCC1	23.9%
Cn1c2c(c(=O)n(C)c1=O)C(c1cccc([N+](=O)[O-])c1)Nc1ccccc1O2 (stereo not drawn)	18.9%
